Assay results reported in PubChem BioAssay (Tox21).
Records with an inconclusive call do not appear. Where a call stands in place of a potency, no number is given. Unmarked numbers belong to inactive results. Active and inactive are the calls of the source. The call rests on the fitted dose curve; in most records, active means well fitted cell-killing curve with a large enough effect in the repeat runs; inconclusive means weak or mixed curves; inactive means no such curve, though single readings can be large or run the other way.

Assay: qHTS assay to identify small molecule antagonists of the peroxisome proliferator-activated receptor delta (PPARd) signaling pathway - cell viability counter screen (AID 743213); further: nearly all actives have a fitted effect of over 50% in size
Conditions: PPARd-bla HEK293H viability, CellTiter-Glo luminescence, 17 h; series mostly up to 62 µM
From the text: U.S. Tox21 Program National Center for Advancing Translational Sciences [NCATS] NIH Chemical Genomics Center [NCGC] U.S. Environmental Protection Agency [EPA] National Institutes of Environmental Health Sciences [NIEHS] National Toxicology Program [NTP] U.S. Food and Drug Administration [FDA] Tox21 Assay Overview: The peroxisome proliferator-activated receptors (PPARs) are lipid-activated transcription factors of the nuclear receptor superfamily with three distinct subtypes namely PPAR alpha, PPAR delta (PPARd) and PPAR gamma. All these subtypes heterodimerizes with Retinoid X receptor (RXR) and have different physiological functions. […] To identify the compounds that inhibit PPAR-delta signaling, GeneBLAzer PPAR delta UAS-bla HEK293H cell line (Invitrogen, Carlsbad, CA, USA) containing a beta-lactamase reporter gene under the control of an Upstream Activator Sequence (UAS) was used to screen the Tox21 compound library. The cytotoxicity of the Tox21 compound library against the PPARd-bla cell line was tested in parallel by measuring the cell viability using CellTiter-Glo assay (Promega, Madison, WI) in the same wells.
Tox21 Assay Protocol Summary: PPARd-bla cells were dispensed at 3000 cells/5uL/well in 1536-well black wall/clear bottom plates using a Multidrop Combi (Thermo Fisher Scientific, Waltham, MA) dispenser. After the assay plates were incubated at 37 C and 5% CO2 for 5 h, 23 nL of compounds dissolved in DMSO, positive controls or DMSO only was transferred to the assay plate by a Pintool station (Kalypsys, San Diego, CA), followed by addition of 1ul L165041 (300 nM, final concentration in the wells). The assay plates were incubated at 37 C for 17 h, and then 1 uL of LiveBLAzerTM B/G FRET substrate was added using a Bioraptr Flying Reagent Dispenser (FRD) workstation (Beckman Coulter, Indianapolis, IN, USA). The assay plates were incubated at room temperature for 2 h and fluorescence intensity was measured by an Envision plate reader (PerkinElmer, Shelton, CT). For cell viability readout that measures cytotoxicity, 3 ul/well of CellTiter-Glo reagent was added into the assay plates using a Bioraptr FRD. After 30 min incubation at room temperature, the luminescence intensity in the plates was measured using a ViewLux plate reader (PerkinElmer).

| SMILES | Potency | viability change, negative = cytotoxic |
| --- | --- | --- |
| Cc1c(NC(C)C)c(=O)n(-c2ccccc2)n1C | inactive | – |
| COC(=O)c1cc(C(=O)OC)cc(S(=O)(=O)O)c1 | inactive | – |
| C[N+](C)(C)CC(O)CC(=O)[O-] (stereo not given) | inactive | – |
| Oc1ccc(C2CNCCc3c2cc(O)c(O)c3Cl)cc1 (stereo not given) | inactive | – |
| C=C1CC[C@H]2C[C@@H]1C2(C)C | inactive | – |
| COC(=O)CCSCCC(=O)OC | inactive | – |
| CC(=O)OCC(=O)[C@@]1(O)CC[C@H]2[C@@H]3CCC4=CC(=O)CC[C@]4(C)[C@H]3C(=O)C[C@@]21C | inactive | – |
| Nc1nc2c(ncn2COC(CO)CO)c(=O)[nH]1 | inactive | – |
| C=C[Si](OC(=C)C)(OC(=C)C)OC(=C)C | inactive | – |
| N=C(N)c1ccc(OCCCOc2ccc(C(=N)N)cc2)cc1 | inactive | – |
| CCCN(CCC)CCc1cccc2c1CC(=O)N2 | inactive | – |
| ClC(Cl)(Br)Br | inactive | – |
| N[C@@H](C(=O)N[C@@H]1C(=O)N2C(C(=O)O)=C(Cl)CS[C@H]12)c1ccccc1 | – | 10.2% [at 13.7 µM] |
| CC(=O)OCC(CCn1cnc2cnc(N)nc21)COC(C)=O | inactive | – |
| CC(=O)CC(C)C | inactive | – |
| NS(=O)(=O)c1cc2c(cc1Cl)NC(C1CC3C=CC1C3)NS2(=O)=O (stereo not given) | inactive | – |
| CCC(C)C1CCCCC1=O (stereo not given) | inactive | – |
| CCOC(=O)c1c(C)n(C)c2ccc(O)cc12 | inactive | – |
| CC(=O)Nc1c(I)cc(I)c(C(=O)O)c1I | inactive | – |
| c1cnc(N2CCN(Cc3ccc4c(c3)OCO4)CC2)nc1 | inactive | – |

| SMILES | Potency | viability change, negative = cytotoxic |
| --- | --- | --- |
| CCCc1cc(C(N)=S)ccn1 | inactive | – |
| CCN(CC)CCOCCOC(=O)C1(c2ccccc2)CCCC1 | inactive | – |
| CCOC(=O)CC(C)=O | inactive | – |
| CCOC(C)(C)C | inactive | – |
| Cc1cnc(NS(=O)(=O)c2ccc(N)cc2)nc1 | inactive | – |
| O=c1cc(CO)occ1O | inactive | – |
| CCOC(=O)CCC(C)=O | inactive | – |
| CN1N=C(C(N)=O)CCC1=O | inactive | – |
| CCCCOCCOCCOCc1cc2c(cc1CCC)OCO2 | inactive | – |
| COc1ccc2c(c1)c(CC(=O)OCC(=O)O)c(C)n2C(=O)c1ccc(Cl)cc1 | inactive | – |
| CCCCCCCCCCCCCCCCC | inactive | – |
| CCCCCSCCCCC | inactive | – |
| CCN1CCC[C@H]1CNC(=O)c1cc(S(N)(=O)=O)ccc1OC | inactive | – |
| C=COCC1CCC(CO)CC1 (stereo not given) | inactive | – |
| O=c1[nH]c(=O)n([C@H]2C[C@H](O)[C@@H](CO)O2)cc1I | inactive | – |
| CC(C)CNCC(C)C | inactive | – |
| OC[C@]1(O)OC[C@@H](O)[C@H](O)[C@@H]1O | inactive | – |
| NS(=O)(=O)c1ccc(C(=O)O)cc1 | inactive | – |
| O=c1cc(-c2ccccc2)oc2ccccc12 | inactive | – |
| CCCCCCCCCCCC | inactive | – |
